# Test results as given in PubChem BioAssay (Tox21).
# Results filed as inconclusive are left out. A call without a number means that no potency is given here. The source holds several records for some structures; these can differ, active in one and inactive in another. Active and inactive are the calls of the source. Unless noted, calls follow the shape of the dose curve; as a rule, active = well fitted curve in the direction sought with a large enough effect in the repeat runs; inconclusive = weak or mixed curves; inactive = no such curve, though single readings can be large; an effect the other way counts as inactive or inconclusive.
# Columns and labels:
# [1] = qHTS assay to identify small molecule agonists of the vitamin D receptor (VDR) signaling pathway - cell viability counter screen (AID 743224); also: series mostly up to about 63 µM; nearly all actives have a fitted effect of over 50% in size
# Procedure, shortened: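 Plated VDR-bla cells (4 h, 37C) received compound, incubated 16 h, then LiveBLAzer substrate 2 h RT; CellTiter-Glo added afterwards, luminescence read at 30 min.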
# [2] = qHTS assay to identify small molecule antagonists of the vitamin D receptor (VDR) signaling pathway - cell viability counter screen (AID 743225); also: nearly all actives have a fitted effect of over 50% in size
# Procedure, shortened: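 HEK293T VDR-bla; cpd + 1a,25-(OH)2D3 3 nM final, 16 h 37C/5% CO2; B/G FRET substrate 2 h RT; then CellTiter-Glo 30 min RT, luminescence.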
# [3] = qHTS assay to identify small molecule agonists of the NFkB signaling pathway (AID 1159509; active = well fitted curve in the direction sought with a large enough effect in the signal ratio in the repeat runs, not every such curve was filed as active; the % refers to the signal ratio; also: series mostly up to about 61 µM)
# Procedure, shortened: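 After overnight attachment, reporter cells received test compounds, DMSO or positive controls and were incubated 5 hr at 37 C. FRET substrate was then added for 1.5 hr at room temperature before dual-emission fluorescence reading.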
# [4] = qHTS assay to identify small molecule agonists of the NFkB signaling pathway - cell viability counter screen (AID 1159515; calls by dose curve; also: series mostly up to about 61 µM; nearly all actives have a fitted effect of over 55% in size)
# Procedure, shortened: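 Using the same wells as the NFkB reporter read, ME-180 NFkB-bla cells given compounds for 5 hr were assessed for viability via CellTiter-Glo, with luminescence taken after a 30 min room-temperature incubation.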
# [5] = qHTS assay to identify small molecule agonists of the endoplasmic reticulum stress response signaling pathway (AID 1159516; active = well fitted activation curve with a large enough effect in the signal ratio in the repeat runs, not every such curve was filed as active; the % refers to the signal ratio)
# Procedure, shortened: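 An ESRE-bla HeLa cell assay: compounds were pin-transferred from DMSO onto overnight-plated cells and left 5 hr at 37 C. Substrate was then loaded for 2 hr at room temperature before reading fluorescence at 460 nm and 530 nm.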
# [6] = qHTS assay to identify small molecule agonists of the endoplasmic reticulum stress response signaling pathway - cell viability counter screen (AID 1159517; calls by dose curve;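 also: HeLa cells carrying an ER stress response element beta-lactamase reporter; series mostly up to about 61 µM; nearly all actives have a fitted effect of over 50% in size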)
# Procedure, shortened: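 Luminescence readout: CellTiter-Glo, 30 min RT, same wells as the ESRE-bla reporter read. HeLa ESRE-bla, 1,500 cells/well, o/n 37 C; cpd 5 hr 37 C/5% CO2.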
# [7] = qHTS assay to identify small molecule antagonists of the retinoid-related orphan receptor gamma (ROR-gamma) signaling pathway - cell viability counter screen (AID 1159520); also: nearly all actives have a fitted effect of over 50% in size
# Procedure, shortened: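 Tet-on ROR gamma CHO cells (1,000/well) were plated 4 hr, given compounds in DMSO for 2 hr at 37 C, then induced with 1 uM final doxycycline for 16 hr. Viability was read as ATP by CellTiter-Glo luminescence after 30 min.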
# [8] = target: Nuclear receptor ROR-gamma (Homo sapiens) (UniProt P51449); test: qHTS assay to identify small molecule antagonists of the retinoid-related orphan receptor gamma (ROR-gamma) signaling pathway (AID 1159521; also: nearly all actives have a fitted effect of over 50% in size; also: potency is read from the fitted curve at half-maximal effect)
# Procedure, shortened: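 Cells were plated, rested 4 h at 37 C, exposed to compounds for 2 h, then given 1 uM final doxycycline hyclate to induce RORγ expression. After 16 h, ONE-Glo luminescence from the ROR response element reporter was measured.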
# [9] = qHTS assay to identify small molecule agonists of the AP-1 signaling pathway - cell viability counter screen (AID 1159525; calls by dose curve; also: nearly all actives have a fitted effect of over 55% in size)
# Procedure, shortened: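 ME-180 AP-1-bla, 2500 cells/well, Opti-MEM + 0.5% dialyzed FBS; overnight 37 °C; cpd 15-pt titration, 5 h 37 °C; CellTiter-Glo 30 min RT; luminescence read; normalised to TOAB and DMSO controls.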
# [10] = qHTS assay to identify small molecule agonists of the AP-1 signaling pathway (AID 1159526; calls by dose curve)
Compound,outcome [1],outcome [2],outcome [3],outcome [4],outcome [5],outcome [6],Potency [7],Potency [8],Potency [9],Potency [10]
CN(C)N=O,inactive,inactive,inactive,inactive,inactive,inactive,inactive,inactive,inactive,inactive
O=c1[nH]c2ccccc2c(=O)o1,inactive,inactive,inactive,inactive,inactive,inactive,inactive,inactive,inactive,inactive
COC(=O)c1ccccc1N,inactive,inactive,inactive,,inactive,inactive,inactive,inactive,inactive,inactive
CC(C)C1(C)N=C(c2nc3ccccc3cc2C(=O)O)NC1=O (stereo not given),inactive,inactive,inactive,,,inactive,inactive,inactive,inactive,inactive
Cc1cc(Cl)ccc1O,inactive,inactive,inactive,,inactive,inactive,inactive,inactive,inactive,inactive
COC(=O)NC(=S)Nc1ccccc1NC(=S)NC(=O)OC,inactive,inactive,inactive,,,inactive,inactive,inactive,inactive,inactive
CCC[CH2][Sn]([Cl])([Cl])[Cl],inactive,inactive,inactive,,inactive,inactive,inactive,inactive,inactive,inactive
CCOP(=S)(OCC)Oc1cnc2ccccc2n1,inactive,inactive,inactive,,inactive,inactive,inactive,,inactive,inactive
ClCCBr,inactive,inactive,inactive,,inactive,inactive,inactive,inactive,inactive,inactive
Oc1ccccc1Cl,inactive,inactive,inactive,,inactive,inactive,inactive,,inactive,inactive
CCN(CC)CCO,inactive,inactive,inactive,,,inactive,inactive,inactive,inactive,inactive
CCOC(=O)c1ccccc1C(=O)OCC,inactive,inactive,inactive,,inactive,inactive,inactive,inactive,inactive,inactive
Cc1cc(-c2cc(C)c(N)c(C)c2)cc(C)c1N,inactive,inactive,inactive,,inactive,inactive,inactive,inactive,inactive,inactive
CCCC1COC(Cn2cncn2)(c2ccc(Cl)cc2Cl)O1 (stereo not given),inactive,inactive,inactive,,,inactive,inactive,43.3 µM (active),inactive,inactive
O=[N+]([O-])c1ccc(Oc2ccc(Cl)cc2Cl)cc1,inactive,inactive,inactive,,inactive,inactive,inactive,inactive,inactive,inactive
CN(N=O)c1ccccc1,inactive,inactive,inactive,,inactive,inactive,inactive,inactive,inactive,inactive
CN=C=S,inactive,inactive,inactive,,,inactive,inactive,,inactive,inactive
CC(C)N1C(=O)c2ccccc2NS1(=O)=O,inactive,inactive,inactive,,,inactive,inactive,inactive,inactive,inactive
O=[N+]([O-])c1ccc([As](=O)(O)O)cc1,inactive,inactive,inactive,,,inactive,inactive,,inactive,inactive
CC(C)OC(=O)Nc1ccccc1,inactive,inactive,inactive,,,inactive,inactive,inactive,inactive,inactive

Compound,outcome [1],outcome [2],outcome [3],outcome [4],outcome [5],outcome [6],Potency [7],Potency [8],Potency [9],Potency [10]
CCc1cccc(C)c1N(C(=O)CCl)C(C)COC (stereo not given),inactive,inactive,inactive,,inactive,inactive,inactive,,inactive,inactive
CCC12COCN1COC2,inactive,inactive,inactive,,inactive,inactive,inactive,inactive,inactive,inactive
Cc1ccccc1O,inactive,inactive,inactive,,,inactive,inactive,inactive,inactive,inactive
C1CC2OC2CC1C1CO1 (stereo not given),inactive,inactive,inactive,,,inactive,inactive,inactive,inactive,inactive
ClCc1cccnc1,inactive,inactive,inactive,,,inactive,inactive,inactive,inactive,inactive
CC(C)NC(=O)N1CC(=O)N(c2cc(Cl)cc(Cl)c2)C1=O,inactive,inactive,inactive,,inactive,inactive,inactive,inactive,inactive,inactive
O=c1n(Cl)c(=O)n(Cl)c(=O)n1Cl,inactive,inactive,inactive,,inactive,inactive,inactive,inactive,inactive,inactive
O=c1ccc(=O)[nH][nH]1,inactive,inactive,inactive,,inactive,inactive,inactive,inactive,inactive,inactive
COc1ccc2c3c1O[C@H]1[C@@H](O)C=C[C@H]4[C@@H](C2)N(C)CC[C@@]341,inactive,inactive,inactive,,inactive,inactive,inactive,60.1 µM (active) and inactive,inactive,inactive
Cc1[nH]c(=O)n(C(C)(C)C)c(=O)c1Cl,inactive,inactive,inactive,,inactive,inactive,inactive,inactive,inactive,inactive
CCOP(=S)(OCC)SCCSCC,inactive,inactive,inactive,,inactive,inactive,inactive,inactive,inactive,inactive
CC(C)(C)C(O)(CCc1ccc(Cl)cc1)Cn1cncn1 (stereo not given),inactive,inactive,inactive,,,inactive,inactive,inactive,inactive,inactive
Nc1ccc(Br)cc1,,inactive,inactive,,inactive,inactive,inactive,inactive,inactive,inactive
CCCCCCCCCCCC#N,inactive,inactive,inactive,,inactive,inactive,inactive,inactive,inactive,inactive
CCC(C)(CC)c1cc(NC(=O)c2c(OC)cccc2OC)on1,inactive,inactive,inactive,,,inactive,inactive,,inactive,inactive
CCNc1nc(NC(C)C)nc(SC)n1,inactive,inactive,inactive,,,inactive,inactive,inactive,inactive,inactive
CC(C)(C)OOC(C)(C)C,inactive,inactive,inactive,,,inactive,inactive,inactive,inactive,inactive
O=C1CCCN1,inactive,inactive,inactive,,inactive,inactive,inactive,inactive,inactive,inactive
NCCc1ccc(O)cc1,inactive,inactive,inactive,,,inactive,inactive,inactive,inactive,inactive
